Source: PubChem BioAssay (NCATS)
Records with an inconclusive call do not appear. A call without a number means that no potency is given here. Active and inactive are the calls of the source. Unless noted, the call rests on the fitted dose curve; in most records, active means well fitted curve in the direction sought with a large enough effect in the repeat runs; inconclusive means weak or mixed curves; inactive means no such curve, though single readings can be large; an effect the other way counts as inactive or inconclusive.

How the values were obtained:
[1] = A High-Content qHTS Against Drug Library for the Identification of Small Molecules that Inhibit DYT1 Early Onset Primary Dystonia-Associated Cell Pathology (AID 1645839; calls by dose curve; further: series mostly up to about 46 µM)
Outline: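 Readout: %pathology, the punctate EGFP-TorsinA distribution from imaging, as the primary channel and cell count as the toxicity counterscreen. HEK293 Flp-In cells expressing delE TorsinA were induced with tetracycline and treated with compound for 48 h.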

[2] = biological target: Cytochrome P450 2D6 (Homo sapiens) (UniProt P10635); experiment: Cytochrome P450 family 2 subfamily D member 6 (CYP2D6) small molecule antagonists: luciferase biochemical (cell-free) qHTS assay (AID 1645840); further: nearly all actives have a fitted effect of over 55% in size; further: potency means the concentration at half of the fitted maximal effect
Outline: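 P450-Glo luminescent screen: recombinant CYP2D6 enzyme–proluciferin substrate mix preincubated with compound 10 min at room temperature, then NADPH regeneration added for 1 h at room temperature. Detection reagent added for 20 min; luciferin light read as relative luminescence units.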

[3] = biological target: Cytochrome P450 2C9 (Homo sapiens) (UniProt P11712); experiment: Cytochrome P450 family 2 subfamily C member 9 (CYP2C9) small molecule antagonists: luciferase biochemical (cell-free) qHTS assay (AID 1645842); further: nearly all actives have a fitted effect of over 55% in size; further: potency means the concentration at half of the fitted maximal effect
Outline: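 Luminescence, after 20 min with luciferin detection reagent, reflected CYP2C9 turnover during a 1 h NADPH-driven reaction at 37C. Enzyme-substrate mix contained 0.4% bovine serum albumin and was preincubated with compound 10 min at room temperature.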

Papain (Carica papaya) = Papain (Carica papaya) (UniProt P00784); experiment: Primary qHTS assay for inhibitors of the protease papain (AID 1645873; active means well fitted curve in the direction sought with a large enough effect; an effect the other way counts as inactive or inconclusive;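 further: papain turnover of Z-FR-AMC read as the AMC fluorescence gain over 10 min; series mostly up to about 50 µM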)
[4] = biological target: N-terminal Xaa-Pro-Lys N-methyltransferase 1 (Homo sapiens) (UniProt Q9BV86); experiment: Confirmatory qHTS for Inhibitors of N-terminal methyltransferase 1 (NTMT1): MTaseGlo Assay (AID 1645874; active means well fitted curve in the direction sought with a large enough effect; an effect the other way counts as inactive or inconclusive; further: potency means the concentration at half of the fitted maximal effect; nearly all actives have a fitted effect of over 65% in size); settings: NTMT1 enzyme, MTase-Glo SAH luminescence
Outline: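 Compounds are incubated with 125 nM NTMT1 and 100 uM SAM for 15 min before the SPKRIA peptide (1 uM) starts a 30 min room-temperature methylation. SAH is measured by coupled luciferase luminescence and curves fitted to a Hill equation.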

Chain of Papain (Carica papaya) (P00784 whole entry, looked up): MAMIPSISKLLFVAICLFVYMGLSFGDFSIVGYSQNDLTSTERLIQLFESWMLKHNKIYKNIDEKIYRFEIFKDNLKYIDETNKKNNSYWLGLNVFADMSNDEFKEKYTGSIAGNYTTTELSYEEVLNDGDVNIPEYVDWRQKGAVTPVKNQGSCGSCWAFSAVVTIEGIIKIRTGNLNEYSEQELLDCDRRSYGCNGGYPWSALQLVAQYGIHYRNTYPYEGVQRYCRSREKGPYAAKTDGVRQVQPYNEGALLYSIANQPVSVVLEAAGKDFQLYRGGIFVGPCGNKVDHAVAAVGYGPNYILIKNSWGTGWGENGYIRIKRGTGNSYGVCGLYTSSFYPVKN
Chain of Cytochrome P450 2C9 (Homo sapiens) (P11712 whole entry, looked up): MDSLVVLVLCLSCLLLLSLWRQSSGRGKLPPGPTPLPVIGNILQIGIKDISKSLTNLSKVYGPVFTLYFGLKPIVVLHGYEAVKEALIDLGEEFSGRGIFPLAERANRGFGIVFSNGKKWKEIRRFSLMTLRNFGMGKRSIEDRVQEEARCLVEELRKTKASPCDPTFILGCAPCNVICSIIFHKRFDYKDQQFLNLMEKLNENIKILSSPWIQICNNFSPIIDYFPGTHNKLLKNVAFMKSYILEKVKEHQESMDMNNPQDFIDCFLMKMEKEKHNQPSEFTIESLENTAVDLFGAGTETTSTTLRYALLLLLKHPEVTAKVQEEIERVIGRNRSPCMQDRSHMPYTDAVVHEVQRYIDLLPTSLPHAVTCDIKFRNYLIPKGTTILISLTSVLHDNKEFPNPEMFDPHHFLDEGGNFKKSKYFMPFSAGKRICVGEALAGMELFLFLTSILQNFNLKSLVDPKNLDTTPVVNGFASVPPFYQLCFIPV
Chain of Cytochrome P450 2D6 (Homo sapiens) (P10635 whole entry, looked up): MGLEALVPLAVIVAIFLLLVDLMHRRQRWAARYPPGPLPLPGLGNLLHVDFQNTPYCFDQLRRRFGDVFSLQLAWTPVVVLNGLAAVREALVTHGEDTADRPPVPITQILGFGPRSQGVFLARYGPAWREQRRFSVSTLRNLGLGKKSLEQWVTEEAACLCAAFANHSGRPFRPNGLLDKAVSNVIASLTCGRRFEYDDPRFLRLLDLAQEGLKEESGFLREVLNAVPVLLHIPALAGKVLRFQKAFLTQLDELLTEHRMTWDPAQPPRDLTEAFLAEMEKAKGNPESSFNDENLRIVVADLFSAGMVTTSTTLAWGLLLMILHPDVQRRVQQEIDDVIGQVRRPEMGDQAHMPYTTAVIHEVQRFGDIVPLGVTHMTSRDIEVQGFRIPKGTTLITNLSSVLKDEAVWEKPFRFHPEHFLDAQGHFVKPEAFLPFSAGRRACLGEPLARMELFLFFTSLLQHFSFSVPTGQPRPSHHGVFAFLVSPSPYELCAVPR
Chain of N-terminal Xaa-Pro-Lys N-methyltransferase 1 (Homo sapiens) (Q9BV86 whole entry, looked up): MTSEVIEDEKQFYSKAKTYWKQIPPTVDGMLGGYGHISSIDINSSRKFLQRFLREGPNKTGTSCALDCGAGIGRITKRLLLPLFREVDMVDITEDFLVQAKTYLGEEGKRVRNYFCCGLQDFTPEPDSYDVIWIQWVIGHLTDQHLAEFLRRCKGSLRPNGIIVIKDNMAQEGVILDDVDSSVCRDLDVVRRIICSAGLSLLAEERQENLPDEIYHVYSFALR

SMILES | Potency [1] | Potency [2] | Potency [3] | Potency (Papain (Carica papaya)) | Potency [4]
CS(=O)(=O)c1ccc([C@@H](O)[C@@H](CF)NC(=O)C(Cl)Cl)cc1 | inactive | inactive | inactive |  | 
Oc1cn2c(n1)Nc1ccc(Cl)c(Cl)c1C2 | inactive | inactive | 6.74 µM (active) |  | 
CC(=O)Oc1ccc(C2(c3ccc(OC(C)=O)cc3)C(=O)Nc3ccccc32)cc1 | inactive | inactive | 5.49 µM (active) |  | 
C[C@@H]1CCN(C(=O)[C@H](CCCN=C(N)N)NS(=O)(=O)c2cccc3c2NC[C@H](C)C3)[C@@H](C(=O)O)C1 | inactive | inactive | inactive |  | 
CC1(C)CO[C@@H](CC(=O)O)CN1 | inactive | inactive | inactive |  | 
COc1cc(C(=O)N2CCOCC2)cc(OC)c1OC |  | inactive | inactive |  | 
CNCC(O)c1ccc(O)c(O)c1 (centres undefined) | inactive |  | inactive | inactive | 
CC1=C(C/C=C(\C)CCC[C@H](C)CCC[C@H](C)CCCC(C)C)C(=O)c2ccccc2C1=O |  | inactive |  |  | 
CC12CCC(CC1)C(C)(C)O2 | inactive | inactive | inactive |  | 
NCCNCCNCCN |  |  | inactive |  | 
CC(CN(C)C)CN1c2ccccc2CCc2ccccc21 (centres undefined) |  | 2.88 µM (active) | inactive | inactive | 
CC[C@@]1(c2ccccc2)NC(=O)N(C)C1=O | inactive | inactive | inactive |  | 
CCCCc1ncc(/C=C(\Cc2cccs2)C(=O)O)n1Cc1ccc(C(=O)O)cc1 |  | inactive | inactive | inactive | 
CC1CC(OC(=O)C(O)c2ccccc2)CC(C)(C)N1C (centres undefined) |  | inactive | inactive |  | 
O=C1OC(OC(=O)c2cccnc2Nc2cccc(C(F)(F)F)c2)c2ccccc21 (centres undefined) |  | inactive |  |  | 
CC(CN1c2ccccc2Sc2ccccc21)N(C)C (centres undefined) |  | 2.45 µM (active) | inactive | inactive | 
Cc1cc(C(C#N)c2ccc(Cl)cc2)c(Cl)cc1NC(=O)c1cc(I)cc(I)c1O (centres undefined) |  | 11 µM (active) | 21.9 µM (active) |  | 
N[C@H](C(=O)O)c1ccc(O)cc1 | inactive | inactive | inactive |  | 
CN1CCC[C@@H]1Cc1c[nH]c2ccc(CCS(=O)(=O)c3ccccc3)cc12 | inactive | 13.8 µM (active) | 13.8 µM (active) | inactive | 
CC(C)(C)C(=O)NCCCC(=O)O | inactive | inactive | inactive |  | 
CCOC(=O)[C@H](CCc1ccccc1)N[C@@H](C)C(=O)N1C(=O)N(C)C[C@H]1C(=O)O |  | inactive | inactive |  | 
CN1CCOC(c2ccccc2)c2ccccc2C1 (centres undefined) |  |  | inactive |  | 

SMILES | Potency [1] | Potency [2] | Potency [3] | Potency (Papain (Carica papaya)) | Potency [4]
CCN(CC)CCSC(=O)C(c1ccccc1)c1ccccc1 | inactive | 5.49 µM (active) | 13.8 µM (active) |  | 
CC(=O)Oc1c(C)c(C)c2c(c1C)CC[C@@](C)(CCC[C@H](C)CCC[C@H](C)CCCC(C)C)O2 | inactive |  | inactive |  | 
CCCOC(=O)c1ccccc1 | inactive | inactive | inactive |  | 
CC(C)c1c(C(=O)Nc2ccccc2)c(-c2ccccc2)c(-c2ccc(F)cc2)n1CC[C@@H](O)C[C@@H](O)CC(=O)O |  |  |  | inactive | 
Cc1cccc(C)c1NC(=O)CN(CC(=O)O)CC(=O)O | inactive | inactive | inactive |  | 
CN1[C@@H]2CC[C@H]1CC(OC(=O)C(O)c1ccccc1)C2 (some centres undefined) |  | inactive | inactive |  | 
CCCCN(CCCC)CCCOC(=O)c1ccc(N)cc1 | inactive | 0.0309 µM (active) | inactive |  | 
NCC(=O)CCC(=O)O | inactive | inactive | inactive |  | 
CC(C)(C(=O)O)c1ccc(C(O)CCCN2CCC(C(O)(c3ccccc3)c3ccccc3)CC2)cc1 (centres undefined) | inactive |  |  | inactive | 
O=C(O)CC(O)C(=O)O (centres undefined) | inactive | inactive | inactive |  | 
O=C1O[C@H]([C@@H](O)CO)C(O)=C1O |  | inactive | inactive |  | 
O=C1c2c(O)cccc2Cc2cccc(O)c21 | inactive | inactive | inactive |  | 
CCCCN(CCCC)CC(O)c1cc(Cl)cc2c1-c1ccc(Cl)cc1/C2=C/c1ccc(Cl)cc1 (centres undefined) |  | 0.347 µM (active) | 21.9 µM (active) | inactive | 
C[C@@H](O)[C@H](N)C(=O)O | inactive | inactive | inactive |  | 
C#CCN(C)Cc1ccccc1 | inactive | inactive | inactive | inactive | 
Cn1c(=O)c2c(ncn2CC2OCCO2)n(C)c1=O |  | inactive | inactive |  | 
Cc1ncc(COP(=O)(O)O)c(C=O)c1O | inactive | inactive | inactive |  | 
COC(=O)C1=C(C)NC(C)=C(C(=O)OC)C1c1ccccc1[N+](=O)[O-] | inactive |  |  | inactive | 
CSc1ccc2c(c1)C(N1CCN(C)CC1)Cc1ccccc1S2 (centres undefined) |  | 0.55 µM (active) |  | inactive | 
O=C(O)[C@H](O)c1ccccc1 | inactive | inactive | inactive |  | 
CCN(CC)CCNC(=O)c1c(C)[nH]c(/C=C2\C(=O)Nc3ccc(F)cc32)c1C |  |  | inactive |  | 30.8 µM (active)
